High-throughput results from PubChem.
Rab9 prom act = activators of Rab9 promoter | Huh7 Rab9 promoter-luciferase reporter, luminescence, 24 h | Potency, µM (highest dose often 9.22 µM), without a hit: at the top dose activation, negative = inhibition, usual class: activators | hit rate 2.8% among 320,000 | AID 485297; also: % of control where 0% means no effect; nearly all actives have a fitted effect of over 60% in size
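Huh7 cells stably carrying a Rab9 promoter-luciferase reporter, 1500 cells per well in OP-MEM I with 10% FBS, treated with compound 24 hours at 37C. Luciferase activity read by luminescence after 10 minutes with Amplite reagent.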
SMN2 splice up = SMN2 splice variant enhancement; HEK293 SMN2-luciferase splicing reporter, luminescence, 30-36 h; Potency, µM (highest dose often 46.1 µM), for inactives: at the highest dose activity change, positive = activation, usual class: activators; hit rate 2.8% among 210,000; AID 1458; also: % of control where 0% means no effect; nearly all actives have a fitted effect of over 55% in size
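HEK293 cells carry an SMN2 […]–luciferase reporter in which exon 7 inclusion puts luciferase in frame. Cells were plated 10-12 h before compound addition, then incubated 30-36 h at 37C. ONE-Glo luminescence was read; sodium butyrate at 4.5 mM final served as control.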
FLuc modulator = inhibits or activates purified firefly luciferase, miR-21 counter-screen. P08659. purified FLuc, Km substrates, luminescence inhibition. Potency, µM (titrated, usually from 57.5 µM), for the others: at the highest dose activity change, negative = inhibition, actives largely listed as inhibitors. hit rate 6.9% among 360,000;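 also: plate controls were vehicle for no effect and reference inhibitor for full effect; nearly all actives have a fitted effect of over 55% in size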
Target sequence (P08659 whole entry, looked up): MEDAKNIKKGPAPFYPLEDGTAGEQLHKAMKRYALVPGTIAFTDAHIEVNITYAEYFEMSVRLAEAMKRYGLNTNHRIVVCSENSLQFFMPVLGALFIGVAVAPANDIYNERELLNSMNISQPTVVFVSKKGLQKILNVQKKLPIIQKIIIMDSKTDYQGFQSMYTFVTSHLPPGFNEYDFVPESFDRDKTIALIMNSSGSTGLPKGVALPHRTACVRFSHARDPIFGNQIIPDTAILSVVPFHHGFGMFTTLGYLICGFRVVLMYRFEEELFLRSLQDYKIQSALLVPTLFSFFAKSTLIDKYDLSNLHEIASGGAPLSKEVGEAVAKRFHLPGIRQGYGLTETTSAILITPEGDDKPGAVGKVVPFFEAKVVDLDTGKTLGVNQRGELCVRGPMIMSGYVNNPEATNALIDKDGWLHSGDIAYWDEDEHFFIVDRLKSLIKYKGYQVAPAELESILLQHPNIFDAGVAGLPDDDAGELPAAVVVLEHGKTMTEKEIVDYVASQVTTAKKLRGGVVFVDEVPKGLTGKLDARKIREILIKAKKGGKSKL
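Purified P. pyralis luciferase, 10 nM final, with Km-level 10 uM D-luciferin and 10 uM ATP in 50 mM Tris acetate pH 7.5, 10 mM Mg acetate, 0.01% Tween-20, 0.05% BSA; 6-point qHTS titration about 60 µM downward; luminescence read.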
ELG1 repair inh = blocks ELG1-dependent DNA repair in HEK293T cells; HEK293T ELG1-luciferase reporter, luminescence, 16 h; DNA damage induced by 5-fluorouridine; Potency, µM (doses to about 46.1 µM), without a hit: at the highest dose activity change, negative = inhibition, usual class: inhibitors; hit rate 2.3% among 330,000; also: % is scaled to controls: 0 for no effect and ±100 for the full control effect; nearly all actives have a fitted effect of over 55% in size
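Luminescence from the luciferase reporter, measured 30 min after ONE-Glo reagent at room temperature, was the read-out. Beforehand, 2,000 cells per well were exposed for 16 hr at 37 °C to 5-fluorouridine together with compound or vehicle.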
NPC1 prom act = activates the NPC1 promoter | Huh7 NPC1 promoter luciferase reporter, 24 h | Potency, µM (titrated, usually from 9.22 µM), inactives show at the top dose activation, most hits filed as activators | hit rate 2.4% among 320,000; also: % of control where 0% means no effect; nearly all actives have a fitted effect of over 60% in size
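Readout is luciferase luminescence, reflecting NPC1 promoter activation in stably transfected Huh7 cells after 24 h compound exposure at 37 °C in reduced-serum medium with 10% FBS.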
ELG1 genotox = genotoxicity induction in ELG1-luciferase HEK293T cells. HEK293T ELG1-luciferase reporter, luminescence, 16 h. Potency, µM (series often up to 46 µM), for the others: at the highest dose activity change, positive = activation, usual class: activators. hit rate 1.3% among 330,000. AID 504466; also: % of control where 0% means no effect; nearly all actives have a fitted effect of over 60% in size
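Genotoxic stress is detected as increased luminescence from luciferase-tagged ELG1 in HEK293T cells, measured with ONE-Glo after a 16 hr treatment at 37 °C.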
Numbers without * were called inactive; ? = inconclusive; / = not tested or not shown; [ ] = remark or other dose. A selection: hits, their analogues and other compounds. The true share with any hit is near 9.2%. Calls follow the shape of the dose curve; as a rule, active = well fitted curve in the direction sought with a large enough effect; inconclusive = small, poorly fitted or top-dose-only effect, or another doubt; inactive = no such curve, though single readings can be large; an effect the other way counts as inactive or inconclusive. Potency is read from the fitted curve at half-maximal effect.

SMILES	Rab9 prom act	SMN2 splice up	FLuc modulator	ELG1 repair inh	NPC1 prom act	ELG1 genotox
COc1ccc(OC)c(C(=O)COC(=O)c2c(OC)cccc2OC)c1	4.4%	-15.0%	3.1%	?	-3.7%	1.7%
O=C(Cc1cccs1)NCCc1ccc(Cl)cc1	-0.8%	/	-0.1%	7.3%	-4.9%	0.9%
CCCOc1cccc(C(=O)Nc2ccc(-c3nc4ccccc4o3)cc2)c1	/	27.6%	3.3%	/	/	/
O=C(Nc1nc2ccc([N+](=O)[O-])cc2s1)C1CCCO1 (configuration not stated)	2.24µM*	?	15.1µM*	?	?	?
C=CCNC(=O)CN1C(=O)c2cccc3cccc1c23	9.3%	/	3.3%	10.9%	-3.2%	0.7%
Cc1c(OCC(F)(F)F)ccnc1CSc1nc2ccccc2[nH]1	?	-21.0%	12µM*	?	?	16.5%
Cc1ccc2c(c1)sc(=NC(=O)C1CC1)n2C	3.55µM*	/	8.49µM*	?	2.51µM*	?
CCN(CC)CCN(C(=O)c1ccc2c(c1)OCCO2)c1nc2cc3c(cc2s1)OCO3	3.4%	/	-0.9%	-1.3%	-3.6%	-8.6%
c1csc(-c2nc3nc4ccccc4nc3n2Cc2ccc3c(c2)OCO3)c1	?	?	2.69µM*	?	29.4%	-1.2%
CCN(CC)C(=O)N1CCC(NC(=O)c2ccc(C(C)(C)C)cc2)CC1	-4.0%	4.6%	1.4%	20.6µM*	-4.9%	-7.4%
CC(C)C(=O)Nc1cccc(-c2cnc3ccccc3n2)c1	?	-7.5%	15.1µM*	-1.2%	?	?
O=C(N/N=C/c1ccc[nH]1)c1ccccc1O	?	/	9.53µM*	?	22.7%	?
COc1ccccc1NS(=O)(=O)c1cccc(C(=O)N/N=C/c2ccc3c(c2)OCCO3)c1	1.5%	22.7%	10.7µM*	10.0%	-1.4%	3.5%
O=C(NC1CCCCC1)c1ccc(S(=O)(=O)c2ccccc2Cl)c([N+](=O)[O-])c1	-1.4%	3.5%[1.84 µM]	5.2%	5.8µM*	-5.6%	-5.3%
COCCN1Cc2cccc(C(=O)Nc3ccc4c(c3)OCCO4)c2C1=O	0.1%	-18.5%	21.3µM*	?	-0.2%	?
COc1ccc(C(=O)N(C)c2ccccc2C(=O)NCCc2ccccc2)cc1	-11.6%	/	-0.1%	-5.7%	-5.6%	-10.8%
O=C(/C(C=Nc1cccc(C(F)(F)F)c1)=C(/O)c1ccco1)C(F)(F)F	-0.4%	?	23.9µM*	?	-2.2%	?
COc1cc2c(cc1NC(=O)CSc1nnnn1-c1ccccc1)oc1ccccc12	-4.6%	-11.2%	-0.5%	-4.7%	-1.3%	12.4%
CCOC(=O)C(Cc1c[nH]c2ccccc12)NC(=O)c1ccccc1Br (configuration not stated)	24.1%	/	0.675µM*	?	25.9%	?
CCCN1CCCc2cc(CN(CCCN3CCOCC3)C(=O)Nc3ccc(CC)cc3)ccc21	/	/	-7.6%	/	/	/
CN(C)CCNc1oc(-c2cccc(Cl)c2)nc1C#N	5.9%	22.4%	-0.8%	1.4%	1.4%	?
Cc1cc(O)cc(O)c1C(=O)Cc1ccccc1	2.1%	-15.3%	-9.5%	10.3µM*	-1.8%	-11.3%
Cc1ccc(NC(=O)N2CCCCCC2)cc1	?	/	15.1µM*	?	?	?
Cc1sc2nc(SCC(=O)C(C)(C)C)n(Cc3ccco3)c(=O)c2c1C	-14.9%	-22.4%	-0.6%	?	-25.8%	-4.3%
CCc1sc(C(=O)Nc2ccc(OC)c(S(=O)(=O)N3CCOCC3)c2)cc1C	/	/	/	8.2µM*	/	-4.9%
SMILES	Rab9 prom act	SMN2 splice up	FLuc modulator	ELG1 repair inh	NPC1 prom act	ELG1 genotox
COc1cccc(/C=N/NC(=O)CNC(=O)c2ccco2)c1O	-1.3%	/	?	8.2µM*	7.1%	0.1%
COc1ccccc1CNC(=O)Cc1c(C)c2cc3c(C)coc3c(C)c2oc1=O	/	1.9%	-1.6%	/	/	/
COc1ccc(CCNC(=O)/C=C/c2ccc3ccccc3n2)cc1OC	-11.1%	/	1.4%	?	-7.0%	-13.8%
COc1ccc(CC(=O)NC2CCS(=O)(=O)C2)cc1 (configuration not stated)	0.7%	/	6.1%	19.1%	-3.3%	0.3%
CCOc1ccccc1C(=O)Nc1c(NC)c2ccccc2oc1=O	/	-0.6%	6.6%	/	/	/
CC(C)c1ccc(N2C(=O)CSC23C(=O)N(C)c2ccccc23)cc1 (configuration not stated)	/	/	1.8%	/	/	/
COc1ccc(/C=C2/SC(=S)N(CCC(=O)O)C2=O)cc1	-12.1%	-13.1%	5.36µM*	17.5%	-8.0%	-4.0%
O=C(Cn1ccc2cc(S(=O)(=O)N3CCCCC3)ccc21)NCCc1ccc(Cl)cc1	/	/	-5.9%	/	/	/
Cc1ccc(N=Nc2c(N)nn(-c3ccccc3)c2N)cc1	?	10µM*	6.01µM*	?	?	?
CCc1ccc(OCC(=O)NC(=S)Nc2cccc(CO)c2)c(Br)c1	2.82µM*	12.6µM*	6.01µM*	?	1.78µM*	?
Cc1ccc(N(C(=O)Cn2nnc(-c3ccc(C)o3)n2)C(C(=O)NC2CCCC2)c2ccco2)cc1 (configuration not stated)	-6.4%	28.2µM*	-0.1%	-6.1%	2.2%	3.9%
CC(=O)c1cccc(NC(=O)c2nc3ccccc3n(C)c2=O)c1	/	23.5%	3.79µM*	/	/	/
c1ccc(C(Cc2nc(-c3ccccn3)no2)c2ccccc2)cc1	?	29.2%	?	?	?	4.3%
O=C(O)C1CC(c2ccccc2)=Nc2ccccc2S1 (configuration not stated)	?	/	16.9µM*	?	?	?
Cc1cc(O)c(/C=N/Nc2cccc(Cl)c2)c(=O)o1	1.3%	-24.0%	15.1µM*	-0.2%	18.5%	9.8%
O=C(N/N=C/c1ccc2c(c1)OCO2)c1ccc(Br)o1	2.82µM*	12.6µM*	4.78µM*	?	4.47µM*	10.3µM*
O=C(COC(=O)c1cccnc1Cl)c1ccc(Cl)cc1Cl	-8.0%	-4.5%	0.757µM*	-2.9%	-0.3%	-0.5%
Cc1c(C(=O)NCc2ccoc2)oc2ccc3c(c12)C(=O)CC(C)(C)O3	?	15.8µM*	8.49µM*	?	?	?
O=C(NN1CCOCC1)c1cc(-c2ccc(Cl)c(Cl)c2)nc2ccccc12	-12.1%	29.1%	?	-6.9%	-4.4%	2.1%
COc1ccc(/C=C/C(=O)OCC(=O)Nc2cc3oc4ccccc4c3cc2OC)cc1	-6.4%	-1.4%	2.9%	15.9%	-4.4%	4.4%
